Measured potencies and affinities stand elsewhere. Activity calls are given as the source filed them.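 The calls were made as follows: active = cell killing with a fitted half-maximal concentration at most twice the top valid dose tried; inconclusive = flat fit between -70 and -30 percent, or an invalid fit; inactive = the rest.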

The nature of this assay: viability loss in A549 lung cancer cells – cell-based, CellTiter-Glo luminescence, dry powder, set 5, cytotoxicity control, dose response (AID 743158). The note with it: CellTiter-Glo ATP luminescence, 72 h; series mostly up to 26 µM; activity change, negative = cytotoxicity: at the top concentration. Background: ATP-based viability assays read luminescence as a measure of living cells.
With `Cc1ccc(C(C)C)c(OCCn2c(=S)[nH]c3ccccc32)c1`, the “activity change, negative = cytotoxicity” value is -4.67% [at 12 µM] (inactive).
Same read-out and setting: the same measure for `CCOC(=O)c1c(-c2ccc(OC)cc2)csc1NC(=O)CN(C)CC(=O)N(C)C`: -0.238% (inactive).
The same measure, in the same setting: the figure for `CCOc1ccc(OCCn2c(=S)[nH]c3ccccc32)cc1` is -5.18% (inactive).
As to `COC(=O)C1=C(C)N(Cc2ccc(Cl)cc2)C(=S)NC1c1ccc(Br)cc1` (configuration not stated), the “activity change, negative = cytotoxicity” value was 10.9% (inactive).
The same measure, in the same setting: the figure for `Cc1ccc(OCCn2c(SCCO)nc3ccccc32)c(C(C)C)c1` is -1.14% (inactive).
As for `S=c1[nH]c2cccc(Cl)c2n1CCOc1ccccc1`, the “activity change, negative = cytotoxicity” value is 3.73% (inactive).
Same read-out and setting: the figure for `CCOC(=O)c1c(-c2ccc(F)cc2)csc1NC(=O)CN1CCN(C)CC1` is 5.49% (inactive).
Same read-out and setting: the same measure for `Cc1ccc2c(c1)[nH]c(=S)n2CCOc1ccccc1`: 22.8% (inactive); for `Cc1ccccc1OCCn1c(=S)[nH]c2ccccc21`: 6.12% (inactive); for `S=c1[nH]c2ccccc2n1CCOc1ccccc1`: -11.1% (inactive).
The same measure, in the same setting: the same measure for `COC(=O)C1=C(C)N(Cc2ccc(Br)cc2)C(=S)NC1c1ccc(F)cc1` (configuration not stated): 14.4% (inactive); for `Cc1ccc(OCCn2c(=S)[nH]c3ccccc32)cc1`: -5.22% (inactive); for `Cc1cccc(OCCn2c(=S)[nH]c3cc(C(F)(F)F)ccc32)c1`: -7.82% (inactive).
In the case of `CCOC(=O)c1c(NC(=O)CN2CCN(C)CC2)sc(C)c1-c1ccc(C)cc1`, the “activity change, negative = cytotoxicity” value is 1.65% [at 12 µM] (inactive).
Still for that read-out and setting: the same measure for `COC(=O)C1=C(C)N(Cc2ccc(F)cc2)C(=S)NC1c1cccc(F)c1` (configuration not stated): 12.2% (inactive).
With `O=c1[nH]c2ccccc2n1CCOc1ccccc1`, the result was inactive.
In the case of `COC(=O)C1=C(C)N(Cc2ccc(Br)cc2)C(=S)NC1c1ccc(OC)cc1` (configuration not stated), the “activity change, negative = cytotoxicity” value is 7.24% (inactive).
As for `c1ccc(OCCn2cnc3ccccc32)cc1`, the “activity change, negative = cytotoxicity” value was -5.44% (inactive).
With `Cc1ccc(OCCn2c(C)nc3ccccc32)cc1`, the “activity change, negative = cytotoxicity” value was 15.3% (inactive).
On the same count and under the same terms, the same measure for `COC(=O)C1=C(C)N(Cc2ccccc2)C(=S)NC1c1ccc(Br)cc1` (configuration not stated): 11.9% (inactive); for `Fc1ccccc1OCCn1c(=S)[nH]c2ccccc21`: 8.89% (inactive).
The same measure, in the same setting: the figure for `Cc1ccc(OCCn2cnc3ccccc32)cc1` is 13.4% (inactive).
`Cc1ccc(OCCn2c(=S)[nH]c3ccccc32)c(C(C)C)c1`: the outcome was inactive.
`CCOC(=O)c1c(NC(=O)CNCCN(C)C)sc(C)c1-c1ccccc1`: the “activity change, negative = cytotoxicity” value was 19.6% (inactive).
Still for that read-out and setting: the same measure for `Fc1cccc2c1[nH]c(=S)n2CCOc1ccccc1`: 22.4% (inactive); for `S=c1[nH]c2ccccc2n1CCOc1ccc(Cl)cc1`: 21.4% (inactive); for `CCOC(=O)c1c(-c2ccc(F)cc2)csc1NC(=O)CN1CCN(CC)CC1`: 7.96% (inactive).

The values are drawn from PubChem BioAssay AID743158 (Broad Institute, 2013).
